Data from PubChem BioAssay (Tox21).
Inconclusive results are not listed. Entries that show only a call come without a potency. A number with no mark means an inactive call. Active and inactive are the calls of the source. Calls come from the whole dose curve.

target: D(2) dopamine receptor (Homo sapiens) (UniProt P14416); assay: Dopamine D2 receptor (DRD2) small molecule agonists, cell-based qHTS assay (AID 1963594); settings: HEK293-DRD2 cAMP HTRF, agonist mode, 30 min; series mostly up to 92.4 µM; note: nearly all actives have a fitted effect of over 35% in size
From the text: National Center for Advancing Translational Sciences [NCATS]
Division of Preclinical Innovation [DPI]
U.S. Environmental Protection Agency [EPA]
National Institutes of Environmental Health Sciences [NIEHS]
National Toxicology Program [NTP]
U.S. Food and Drug Administration [FDA]
DRD2 is the D2 subtype of the dopamine receptor, which is coupled to Gi subtype of G protein-coupled receptor. This G protein-coupled receptor inhibits adenylyl cyclase activity. The DRD2-HEK293 cell line stably expressing D2 dopamine receptor can be used for screening agonists and antagonists of interactions between D2 and its ligands. The Hek293-DRD2 cAMP assay is based on HTRF technology. It measures changes of cAMP accumulation in response to Gi coupled GPCR activation or inhibition.
Tox21 Assay Protocol Summary:
DRD2-Hek293 cells were dispensed at 600 cells/3uL/well in 1536-well white plates using a Multidrop Dispenser. After the assay plates were incubated at a 37 C/5% CO2 incubator for 24 h, 1 uL of Ro20-1724 at final concentration of 0.1 mM was transferred to the assay plate by a Flying Reagent Dispenser. Following Ro20-1724 addition, 23 nL of compound dissolved in DMSO, positive controls or DMSO only was added to the assay plates via Wako pintool station. The assay plates were incubated at room temperature for 10 min. Next, 1 uL of NKH477 at 200nM was added into the plates. After the assay plates were incubated at room temperature for an additional 30 min, 2.5 ul/well of cAMP-d2 and 2.5 ul/well of anti-cAMP-cryptate were added respectively into the assay plates using a Flying Reagent Dispenser. The plates were incubated at room temperature for 1 h. The fluorescence intensity in the plates was measured at 340 nm excitation and 665 & 620 nm emission by an Envision plate reader.
Potency is the fitted concentration of half-maximal effect.

Chain of D(2) dopamine receptor (Homo sapiens) (P14416 whole entry, looked up): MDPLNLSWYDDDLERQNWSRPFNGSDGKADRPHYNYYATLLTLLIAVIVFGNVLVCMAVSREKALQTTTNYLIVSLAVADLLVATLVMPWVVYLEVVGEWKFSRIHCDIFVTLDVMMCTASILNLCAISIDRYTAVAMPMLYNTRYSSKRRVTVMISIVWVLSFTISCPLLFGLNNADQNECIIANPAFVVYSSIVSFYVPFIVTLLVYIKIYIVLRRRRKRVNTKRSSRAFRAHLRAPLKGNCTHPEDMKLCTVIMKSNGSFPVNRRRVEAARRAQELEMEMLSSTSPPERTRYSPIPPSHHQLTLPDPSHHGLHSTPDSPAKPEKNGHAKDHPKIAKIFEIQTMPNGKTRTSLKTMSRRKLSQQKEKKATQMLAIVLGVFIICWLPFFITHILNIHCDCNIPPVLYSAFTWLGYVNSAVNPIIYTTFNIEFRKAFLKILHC

SMILES	Potency	activation
C=CC(=O)OCCN(CC)CC	inactive	–
CC(=O)CC(N)=O	inactive	–
CC1=CC[C@H](CC=O)C1(C)C	inactive	–
O=C(c1ccc(OCCN2CCCCC2)cc1)c1c(-c2ccc(O)cc2)sc2cc(O)ccc12	inactive	–
CCCC(O)C(O)CO (stereo not given)	inactive	–
CCN1CCc2nc(N)oc2CC1	26.6 µM (active)	–
Cc1c(C(=O)c2c[nH]n(C)c2=O)ccc(S(C)(=O)=O)c1C1=NOCC1	inactive	–
C=CCCC=C	inactive	–
O=c1n(CCO)c(=O)n(CCO)c(=O)n1CCO	inactive	–
N#CCc1cccc(C(F)(F)F)c1	inactive	–
CC(C)OCCO	inactive	–
CCCc1c2oc(C(=O)O)cc(=O)c2cc2c(=O)cc(C(=O)O)n(CC)c12	inactive	–
COC(=O)c1ccc([N+](=O)[O-])cc1	inactive	–
C1CCCNCCC1	inactive	–
CCCOCCOCCO	inactive	–
CC(C(=O)O)c1cccc(C(=O)c2ccccc2)c1 (stereo not given)	inactive	–
CC(C)(C)c1ccc(O)c(O)c1	inactive	–
Cc1cccc2c1ccc1ccccc12	inactive	–
O=C(NCN1CCOCC1)c1cnccn1	inactive	–
C=C(C)C(=O)OCCCCCCOC(=O)C(=C)C	inactive	–

SMILES	Potency	activation
COc1ccc2c(c1)CCCC2=O	inactive	–
O=S(=O)(O)c1cccc(S(=O)(=O)O)c1	inactive	–
CC(=O)N(c1onc(C)c1C)S(=O)(=O)c1ccc(N)cc1	inactive	–
CC1(C)C2=CCCC(C)(C)[C@]23CC[C@H]1C3	inactive	–
CCCC[O][Al]([O]CCCC)[O]CCCC	inactive	–
Cc1cc(C)c(C)c(O)c1	inactive	–
C=CC(=O)NCOCC(C)C	inactive	–
O=C(O)CSCC(=O)NC1CCSC1=O (stereo not given)	inactive	–
C[C@@H]1O[C@@H](OC[C@H]2O[C@@H](Oc3c(-c4ccc(O)c(O)c4)oc4cc(O)cc(O)c4c3=O)[C@H](O)[C@@H](O)[C@@H]2O)[C@H](O)[C@H](O)[C@H]1O	inactive	–
C[C@@H]1CCN(C(=O)[C@H](CCCN=C(N)N)NS(=O)(=O)c2cccc3c2NC[C@H](C)C3)[C@@H](C(=O)O)C1	inactive	–
CCN(CC)S(=O)(=O)c1ccc(C(=O)O)cc1	inactive	–
CCCCCCCCO[C@@H]1O[C@H](CO)[C@@H](O)[C@H](O)[C@H]1O	inactive	–
CCOc1ccc(N)c([N+](=O)[O-])c1	inactive	–
c1ccc(SCCSc2ccccc2)cc1	inactive	–
CCCC=O	inactive	–
C=C1CC/C=C(\C)CC[C@@H]2[C@@H]1CC2(C)C	inactive	–
CC(=O)Oc1cccc(O)c1	inactive	–
Cn1ccnc1	inactive	–
Cc1ccc(C(C)(C)O)cc1	inactive	–
O=C(O)CN(CCN(CC(=O)O)CC(=O)O)CCN(CC(=O)O)CC(=O)O	–	-12% [at 19 µM]
